TLR9-MyD88 block – inhibitors of human TLR9-MyD88 binding; AID 504734; hit rate 0.21% among 340,000; Q9NR96+Q99836; CHO BLA complementation TLR9-MyD88, CCF4 FRET ratio; inhibition, % at 4.98 µM;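 active means inhibition above the mean over all tested compounds plus 3 SD, cut at about 21% in these data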;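 further: 0% = DMSO only wells and 100% = clavulanate BLA inhibitor control wells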
NTR1 ag – agonists of human neurotensin receptor NTR1; NTR1-U2OS beta-arrestin-GFP spot imaging, agonist mode; activation, % at 20 µM; hit rate 0.17% among 330,000; AID 493036;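 active means activation at or above 40% of the spot to cytoplasm intensity ratio, with at least 20 cells analyzed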;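 further: 0% = DMSO without peptide and 100% = 100 nM NTR1 peptide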
TLR4-MyD88 BLA – blocks binding of human TLR4 to MyD88. HeLa CL3-4 TLR4/MyD88 BLA complementation, FRET ratio. inhibition, % at 8.4 µM. hit rate 0.18% among 200,000. AID 861; in the data active means inhibition above about 25%;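 further: 0% = vehicle and 100% = reference inhibitor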
A1 inh – inhibitors of the anti-apoptotic protein A1, read as caspase activation; AID 2462; MEF A1-2A-BIM cells, Caspase-Glo 3/7 luminescence, 3 h; percent of clofoctol response, vehicle zero; hit rate 0.066% among 330,000; caspase activation, % (no concentration beside the values);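 active means over half of replicate activation scores above 10%, or exactly half above 10 with the replicate mean above 10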
Beta2AR agonist – human beta-2 adrenergic receptor agonism by FAP; P07550; Am2.2-beta2AR cells, FAP receptor internalization, flow cytometry; response, % (concentration not given with the values); hit rate 0.43% among 340,000; AID 504454;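 active means response above a set limit, near 3 SD of response in nonfluorescent compounds, cut at about 42% in these data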
Target sequence (P07550 whole entry, looked up): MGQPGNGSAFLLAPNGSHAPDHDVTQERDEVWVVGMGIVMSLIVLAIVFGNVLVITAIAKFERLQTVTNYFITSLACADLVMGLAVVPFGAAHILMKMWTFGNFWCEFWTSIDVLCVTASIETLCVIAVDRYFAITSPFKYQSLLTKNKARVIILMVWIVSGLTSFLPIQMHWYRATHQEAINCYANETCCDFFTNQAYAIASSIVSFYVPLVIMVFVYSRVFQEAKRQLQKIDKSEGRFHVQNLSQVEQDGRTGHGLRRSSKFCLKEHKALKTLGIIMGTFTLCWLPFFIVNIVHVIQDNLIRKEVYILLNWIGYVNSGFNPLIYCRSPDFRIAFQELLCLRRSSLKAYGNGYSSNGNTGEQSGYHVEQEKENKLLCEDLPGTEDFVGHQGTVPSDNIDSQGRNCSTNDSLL
NOD2 RIPK2 PPI – blocks binding of human NOD2 to RIPK2; AID 624267; CHO BLA complementation NOD2-RIPK2, CCF4 ratio; hit rate 0.38% among 360,000; O43353; inhibition, % at 4.98 µM; in the data active means inhibition above about 21%;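 further: 0% = vehicle only and 100% = reference blocker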
Beta2AR ag CP1 – activates human beta-2 adrenergic receptor | hit rate 25% among 1,100 | percent response (surface receptor), % at 10 µM | shares compounds with Beta2AR agonist | Am2.2-beta2AR cells, FAP surface receptor, flow cytometry; hits give low values;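 active means surface receptor percent response at or below 58%, roughly 3 SD from nonfluorescent compounds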
FAP fluor counter – fluorescence artifact in beta-2AR agonist FAP counterscreen; 1,100 tested, under 10 active; AID 588765; shares compounds with Beta2AR agonist; calls only at 10 µM; Am2.2 cells, FAP fluorogen flow cytometry; hits give low values;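 active means percent response below a set limit in fluorescence channel 1 and below 50% in channel 8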
* hit, by the source's call; i = inactive; x = no result shown. The list is not random: actives were taken first. Their share in the collection is about 0.97%.

SMILES | TLR9-MyD88 block | NTR1 ag | TLR4-MyD88 BLA | A1 inh | Beta2AR agonist | NOD2 RIPK2 PPI | Beta2AR ag CP1 | FAP fluor counter
O=C(CCn1ccnc1)Nc1ccc2ccccc2c1 | 4 | -1 | -6 | 0 | 2 | 1 | x | x
O=[N+]([O-])c1ccc(S(=O)(=O)c2cccc(C(F)(F)F)c2)nc1 | 17 | 12 | x | 0 | 57* | 79* | 24* | i
CCOc1ccc2nc(N3C(=O)CNC3=S)sc2c1 | 7 | 0 | x | -4 | 3 | 0 | 104 | i
Cc1ccc(Nc2nc(NCc3ccco3)c3ccccc3n2)cc1 | 2 | 34 | -4 | -6 | 29 | 6 | x | x
O=C(CSc1nnc(-c2ccncc2)o1)NC1C2CC3CC(C2)CC1C3 (stereo not given) | -10 | 0 | 1 | 0 | -9 | 1 | x | x
Cc1ccc(OCc2cc(C(=O)NCc3ccc(OC(F)(F)F)cc3)no2)cn1 | 4 | -1 | x | 0 | 52* | -8 | 40* | i
Cc1ccc2c(c1)C1CN(C)CCC1N2C(=O)c1ccccc1NS(=O)(=O)c1ccc(F)cc1 (stereo not given) | 1 | -2 | 2 | 0 | 0 | 7 | x | x
COC(=O)C1=C(C(=O)OC)C(c2ccccc2O)c2sc(=O)[nH]c2S1 (stereo not given) | 2 | 1 | -1 | -1 | 100* | -16 | 93 | i
CCOc1cc(CNCCc2ccc(S(N)(=O)=O)cc2)ccc1OCc1ccccc1 | 3 | x | -4 | 0 | 13 | -7 | 110 | i
CCc1ccc(OCCOCC(O)CNC(C)CC)cc1 (stereo not given) | 5 | 0 | -15 | 1 | 74* | 0 | 103 | i
CC(C)(C)c1cc(C(c2cccnc2)N2CCN(CCO)CC2)cc(C(C)(C)C)c1O (stereo not given) | 7 | 1 | 8 | 25* | 62* | 8 | 57* | i
O=S(=O)(O)c1cnccc1Nc1cccc(C(F)(F)F)c1 | -19 | 1 | x | 0 | -4 | -5 | x | x
CNC(=S)N/N=C(\C)c1ccc(Cl)s1 | -6 | 4 | -2 | 0 | -3 | 0 | 103 | i
O=c1oc2cc(OCc3ccc(F)cc3F)ccc2cc1-c1ccccn1 | 0 | 4 | 2 | 1 | -6 | -5 | x | x
O=C(CSc1ccc2c(c1)OCCO2)NCC1CCCO1 (stereo not given) | -2 | 1 | -7 | 1 | -5 | 3 | x | x
COc1cc(NC(=O)c2cc(-c3ccccc3)nc3c2cnn3C(C)C)cc(OC)c1OC | 2 | 12 | x | -1 | 14 | -5 | x | x
COc1cc(C(=O)Nc2ccc3c(c2)ncn3C(C)(C)C)cc(OC)c1OC | -6 | 0 | x | -1 | 1 | -6 | x | x
CCCn1nnnc1NCc1ccc(SC)cc1 | -4 | -1 | x | -1 | 1 | -3 | x | x
OC(C#Cc1ccccn1)c1cccs1 (stereo not given) | -2 | 3 | 0 | 0 | 63* | 4 | 118 | i
O=C(NCCc1ccccc1)C(c1cccs1)N(C(=O)c1csnn1)C1CC1 (stereo not given) | 1 | 7 | -4 | 0 | 1 | 2 | x | x
CCc1nn(CC(=O)NCCc2ccc(S(N)(=O)=O)cc2)c(=O)c2cc3sccc3n12 | 3 | -1 | x | 1 | 2 | -4 | x | x
CCc1nc2ccc(C(=O)NCCOc3ccc(OC)cc3)cn2c1N(CCN(C)C)CC1CC1 | x | x | x | x | x | -15 | x | x
CCCCN(C)CCNC(=O)c1cc(-c2cccnc2)nc2ccc(S(=O)(=O)N3CCC(C)CC3)cc12 | -11 | 14 | x | 1 | 46* | -4 | 98 | i
Cc1ccc(NC(=O)CCCn2c(=O)[nH]c3ccsc3c2=O)cc1 | 1 | -2 | x | 0 | -4 | -2 | x | x
CCc1ccc(OCc2nnc(-c3ccccc3Br)o2)cc1 | -14 | 0 | x | -1 | -2 | -1 | 92 | i
SMILES | TLR9-MyD88 block | NTR1 ag | TLR4-MyD88 BLA | A1 inh | Beta2AR agonist | NOD2 RIPK2 PPI | Beta2AR ag CP1 | FAP fluor counter
CCN1CCN(C(=O)CCCCCn2c(=O)[nH]c3cc(C(=O)OC)ccc3c2=O)CC1 | -1 | -1 | 6 | 0 | 1 | -4 | x | x
O=S(=O)(Nc1ccc(-c2nnc(SCc3ccc(Cl)cc3)o2)cc1)c1ccccc1 | 2 | 9 | -10 | 0 | 43* | 1 | 114 | i
CSCCCNC(=S)N1CCN(S(=O)(=O)c2cccc(C(F)(F)F)c2)CC1 | -6 | 0 | -16 | 0 | -2 | -4 | x | x
O=C(NCc1ccccc1Br)c1cccc2c1C(=O)c1ccc(N3CCC(Cc4ccccc4)CC3)cc1S2(=O)=O | 15 | 2 | x | 1 | -35 | 8 | x | x
CCOc1ccc(NC(=O)CNC(=O)c2nn(-c3ccc(OC)c(OC)c3)c(=O)c3ccccc23)cc1 | -6 | -2 | x | 0 | 54* | 1 | 67 | i
CCCCn1c(N)c(N(CCOC)C(=O)c2ccc(-c3ccccc3)cc2)c(=O)[nH]c1=O | 3 | 1 | x | 0 | -19 | -2 | x | x
CCOC(=O)CSc1nnc(CNc2ccc(Cl)cc2)n1-c1ccccc1 | -3 | 2 | -2 | 0 | 108* | 7 | 99 | i
Cc1ccc(-c2nc(CS(=O)CC(=O)NC3CCCC(C)C3C)c(C)o2)cc1 (stereo not given) | -7 | -1 | x | 1 | 3 | 1 | x | x
NCC(O)COCCC12CC3CC(CC(C3)C1)C2 (stereo not given) | 8 | 6 | -7 | 1 | -2 | 5 | x | x
CCOC(=O)c1c(NC(C)=O)sc2c(OCCN(CC)CC)c(Br)ccc12 | 3 | 32 | -11 | 1 | 5 | 10 | x | x
O=S(=O)(c1cccc(NC(=S)NCc2ccco2)c1)N1CCOCC1 | 4 | -1 | 6 | 0 | -3 | -2 | x | x
CC(Oc1ccc2c(-c3ccccc3)cc(=O)oc2c1)C(=O)N1CCOCC1 (stereo not given) | 3 | 0 | x | -1 | -4 | 1 | x | x
COc1ccc(-c2nn(-c3ccccc3)cc2C(=O)O)cc1 | 12 | -2 | 1 | 0 | -8 | -3 | x | x
Cc1ccccc1-c1nc(CS(=O)CC(=O)NCc2ccccn2)c(C)o1 (stereo not given) | 4 | 0 | x | 0 | 2 | 1 | x | x
COc1ccc(C(=O)Nc2nc3cc4c(cc3s2)OCCO4)c(OC)c1 | -3 | 10 | x | -1 | 54* | 3 | 101 | i
Cc1ccc(S(=O)(=O)Nc2ccc(O)c3cccnc23)cc1 | -3 | 2 | x | 0 | 9 | -10 | 104 | i
Cc1ccc(-c2nc3ncccc3o2)cc1NC(=O)c1sc2ccccc2c1Cl | -9 | 20 | -7 | 0 | 45* | -8 | 74 | i
CC(=O)C(Sc1nnnn1-c1ccc(O)cc1)c1ccccc1 (stereo not given) | -5 | 1 | x | 0 | -7 | 2 | x | x

Screening results (PubChem)
